Compounds with a hit are over-represented: about 2.5% of the library has one in this group of screens.
CRFBP-R2 block = antagonists of CRF-BP/CRF-R2 complex, primary screen, cell-based, HEK293, calcium dye fluorescence, uHTS. CRF-induced calcium fluorescence. inhibition, % at 11.8 µM. 0.59% of 350,000 active. AID 588475, 2011;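 active means inhibition of the ligand-induced calcium signal above about 50% at the single tested concentration, limit read from the data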
CRFBP-R2 agonist = agonists of CRF-BP/CRF-R2 complex, primary screen, cell-based, HEK293, calcium dye fluorescence, uHTS | calcium dye fluorescence (FLIPR); percent of saturating CRF peptide response | activation, % at 13.2 µM | CRF-binding protein / CRF receptor 2 complex (human) | 0.46% of 350,000 active;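 active means activation of at least 50%, plus an integration ratio under a set limit after plate pattern correction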
H9c2 protect = cardioprotection against H2O2-induced cell death, primary screen, uHTS, H9c2 cells, ATPLite luminescence | protection from H2O2 cell death, % at 20 µM | 0.63% of 360,000 active | H9c2 cardiomyocytes, H2O2 injury protection, 2 h | AID 588492, 2011;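 active means compounds giving at least 50% protection of heart cells from peroxide-induced death in the single-dose screen, raw or plate-pattern-corrected value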
SKN-1 block = suppressors of acrylamide-induced Pgst-4::GFP reporter in worms, primary screen, SKN-1 inhibitor project, whole organism, uHTS, GFP/RFP fluorescence ratio, strain VP596; C. elegans VP596 Pgst-4::GFP/RFP ratio, 24 h; inhibition, % at 21.8 µM; 0.49% of 360,000 active; AID 624304, 2012;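 active means interference check ratio from 0.5 to 1.5 plus GFP to RFP signal ratio inhibition reaching or exceeding a fixed threshold, cut at about 30% in these data, passing the limit was not always enough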
TAG inh = inhibitors of triacylglycerol accumulation, primary screen, cell-based, uHTS, fluorescence, H9c2. H9c2 cells, Nile Red lipid (TAG) fluorescence; cells loaded with 200 µM oleic acid. inhibition, % at 12.5 µM. 0.66% of 230,000 active. AID 651582, 2012;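 active means pattern-corrected inhibition of lipid staining of at least 50% with the nuclear-stain viability signal not falling by more than 50%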
hiPSC survival = enhancers of single-cell hiPSC survival, primary screen, ATPlite luminescence. 100% = ROCK inhibitor wells, 0% = DMSO. 0.044% of 360,000 active. survival enhancement, % at 20 µM. AID 602274, 2012; in the data active means survival enhancement above about 18%;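 further: cells exposed to compounds for 16 hours before the ATP read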
A number is an active result; – = inactive; · = not tested or not shown.

SMILES | CRFBP-R2 block | CRFBP-R2 agonist | H9c2 protect | SKN-1 block | TAG inh | hiPSC survival
C=CCSc1nnc(-c2ccc(Cl)cc2Cl)o1 | – | – | – | 86 | · | –
O=C(N/N=C/c1c(O)ccc2ccccc12)c1ccc(CO)nc1 | – | – | 59 | – | · | –
Cc1ccc(NC(=O)c2ccc3c(=O)n4c(nc3c2)CCCCC4)nc1 | – | – | – | – | – | –
Cc1cccc(C)c1-n1nnnc1C(c1ccnc2ccccc12)N(C)Cc1ccc(Cl)c(Cl)c1 (stereo unspecified) | · | · | · | – | · | –
NS(=O)(=O)c1ccc(NCCCn2ccnc2)c([N+](=O)[O-])c1 | – | – | – | – | · | –
CC(=O)Oc1cccc(N2C(=O)C3C4C=CC(C4)C3C2=O)c1 (stereo unspecified) | – | – | – | – | · | –
O=C(Nc1ccccc1N1CCCC1)C1CCN(C(=O)c2ccc(Cl)cc2)CC1 | – | – | – | – | – | –
Cc1cc(C)n(CC(O)Cn2c(C)c(C)c3ccccc32)n1 (stereo unspecified) | – | – | – | 63 | – | –
CCOc1ccc(S(=O)(=O)N2CCN(Cc3ccc4c(c3)OCO4)CC2)cc1OCC | – | – | – | – | · | –
COCCn1c(-c2ccsc2)nc2c1c(=O)[nH]c(=O)n2CC(C)C | 51.2 | – | – | – | – | –
CN(C)C(=O)c1cccc(-c2cnc3c(NC=O)cc(-c4cc(F)c(F)c(F)c4)cn23)c1 | · | · | – | – | – | –
CCCCCNC(=O)c1ccccc1SC | – | – | – | 34.9 | · | –
Cc1ccc(C(=O)OCn2ncc(Cl)c(Cl)c2=O)cc1 | – | – | – | – | · | –
Cc1ccc(C(=O)N(C)CC(=O)Nc2ccc(N3CCOCC3)cc2)s1 | – | – | – | 35 | – | –
COc1ccc(Br)cc1/C=N/NC(=O)CNC(=O)/C=C/c1ccccc1 | – | – | 63.7 | – | – | –
CC1CC(C)CN(CCCCOc2ccc([N+](=O)[O-])cc2)C1 (stereo unspecified) | – | – | – | – | – | –
COc1ccc([N+](=O)[O-])cc1NCc1ccccc1C | – | – | – | – | · | –
CCCN(C(=O)/C=C/c1nc2ccccc2s1)C1CCS(=O)(=O)C1 (stereo unspecified) | – | – | – | – | – | –
COc1ccc2[nH]c(=O)c(CN(c3ccccc3OC)S(=O)(=O)c3ccccc3)cc2c1 | – | – | 68 | – | – | –
COc1cccc(/C=N/NC(=O)CNC(=O)/C=C\c2ccccc2)c1O | – | – | 52.1 | – | · | –
FC(F)(F)Oc1ccccc1C(c1nnnn1-c1ccc2c(c1)OCCO2)N1CCN(C/C=C/c2ccccc2)CC1 (stereo unspecified) | · | · | – | – | · | –
CC1CC1c1ccc(/C=C(\C#N)C(=O)Nc2cccc(Cl)c2Cl)o1 (stereo unspecified) | – | 58.5 | – | – | · | –
CN(CC(=O)Nc1ccc(F)cc1)C(=O)c1cccc(S(=O)(=O)N2CCN(c3ccccc3)CC2)c1 | – | – | – | – | – | –
COC(=O)[C@@]12C[C@@H](CC(=O)N3CCCC3)C(=O)N(Cc3ccco3)C1=CCC(C)(C)C2 | · | · | · | – | · | ·
CCCCN1CC(COCc2ccccc2)Oc2cccc(OCCN3C(=O)[C@@H]4[C@H](C3=O)C3C=C[C@H]4C3)c2S1(=O)=O (stereo partly specified) | – | 172 | 71 | – | – | –
SMILES | CRFBP-R2 block | CRFBP-R2 agonist | H9c2 protect | SKN-1 block | TAG inh | hiPSC survival
CC(C)N1CCC(=O)NC1=O | – | – | – | – | – | –
CN(C)CCCN(C(=O)c1ccc(S(=O)(=O)N2CCc3ccccc3C2)cc1)c1nc2ccc(F)cc2s1 | – | – | – | – | 56.9 | –
Cc1ccc2c(c1)N(CC(=O)N1CCCC1)C(=O)C(C)O2 (stereo unspecified) | – | – | – | – | · | –
COc1cccc(Nc2nc(NCC3CCCO3)c3ccccc3n2)c1 (stereo unspecified) | – | – | – | 37.1 | – | –
CN(C)C(CNC(=O)c1cccc(S(=O)(=O)N2CCN(c3ccc(F)cc3)CC2)c1)c1ccccc1 (stereo unspecified) | – | – | – | 46 | – | –
CCOCC(=O)Nc1ccc2c(c1)OCCO2 | – | – | – | – | – | –
